Screening data: PubChem, National Center for Advancing Translational Sciences (NCATS)
The list is not random: actives were taken first. Their share in the collection is about 4.6%.
TRHR ag – qHTS for Small Molecule Agonists and Allosteric Enhancers of Human TRH Receptor: Primary Screen for Agonists | TRHR cells, calcium flux fluo-8, FDSS agonist mode | activation, % at 2 µM | 360,000 compounds, 0.18% hits | Thyrotropin-releasing hormone receptor (Homo sapiens), P34981; also: 0% is about no effect
Target sequence (P34981 whole entry, looked up): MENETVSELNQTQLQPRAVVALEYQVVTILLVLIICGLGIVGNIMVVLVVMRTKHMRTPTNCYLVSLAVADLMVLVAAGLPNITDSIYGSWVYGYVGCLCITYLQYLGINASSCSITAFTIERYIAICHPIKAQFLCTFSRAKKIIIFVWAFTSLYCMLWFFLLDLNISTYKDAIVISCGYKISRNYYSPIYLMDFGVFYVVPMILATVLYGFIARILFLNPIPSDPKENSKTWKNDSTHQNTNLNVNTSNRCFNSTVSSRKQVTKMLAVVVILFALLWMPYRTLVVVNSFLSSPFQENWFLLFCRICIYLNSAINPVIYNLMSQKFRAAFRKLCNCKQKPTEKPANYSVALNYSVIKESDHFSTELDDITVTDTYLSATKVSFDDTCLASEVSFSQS
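Agonist-mode FDSS calcium read (Ex 480/Em 530, 1 s cycles) in 1536-well TRHR cells with fluo-8 dye, after 10-cycle baseline and 23 nL compound addition; TRH at EC20 (10 nM final) added afterwards for the enhancer phase.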
D1 PAM – Potentiators of Human D1 Dopamine Receptor: qHTS; potentiation, % at 10 µM; HEK293 TREx D1 cells, calcium flux, dopamine EC20 potentiation; D(1A) dopamine receptor (Homo sapiens), P21728; 360,000 compounds, 0.036% hits; in the data active = potentiation above about 30%; also: 0% is about no effect
D1 antag – Antagonist of Human D 1 Dopamine Receptor: qHTS; D(1A) dopamine receptor (Homo sapiens), P21728; HEK293 TREx D1 cells, calcium flux, dopamine EC80; stronger effect = lower value; activity change, negative = inhibition, % at 10 µM; 360,000 compounds, 3.2% hits; AID 504652, 2011; in the data active = activity change below about -30%; also: % is scaled to controls: 0 for no effect and ±100 for the full control effect
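After overnight tetracycline induction at 30 C, force-coupled D1 HEK293 cells took up a no-wash calcium dye at room temperature. Compounds were added and monitored 180 s, and the response to EC80 dopamine was then recorded.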
TRHR enhancer – qHTS for Small Molecule Agonists and Allosteric Enhancers of Human TRH Receptor: Primary Screen for Enhancers; enhancement, % at 2 µM; 360,000 compounds, 0.66% hits; TRHR cells, fluo-8 calcium fluorescence, EC20 TRH enhancement; Thyrotropin-releasing hormone receptor (Homo sapiens), P34981; AID 493056, 2011; in the data active = enhancement above about 30%; also: 0% is about no effect
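TRHR-expressing cells loaded with fluo-8 calcium dye were read kinetically (ex 480/em 530) during compound addition, then stimulated with an EC20 of TRH (10 nM final). Enhancement of the Gq-mediated intracellular calcium response was scored.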
D1 agonist – Allosteric Agonists of the Human D1 Dopamine Receptor: qHTS; HEK293 T-REx D1 cells, calcium flux, agonist mode; activation, % at 2 µM; 360,000 compounds, 1% hits; AID 504660, 2011; also: 0% is about no effect
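Agonism was scored from calcium flux recorded over 180 s (1 read/s) after pintool compound addition, following a 10-cycle baseline. Cells were inducible force-coupled HEK293 TREx D1, plated overnight at 30 C and loaded with no-wash calcium dye.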
Active calls of the source: *; · = not tested or not shown. Rule as the data show it, unless noted: active = activation above about 30%; inactive = the rest.

SMILES | TRHR ag | D1 PAM | D1 antag | TRHR enhancer | D1 agonist
O=C(NC1CCCC1)c1cc(-c2cccs2)on1 | -0.4 | 1.5 | -42.0* | -0.4 | 1.6
CC(C)COC(=O)C(N)C(C(=O)OCC(C)C)c1ccccc1 (centres undefined) | 0.0 | -4.6 | -34.5* | -1.0 | 1.7
COc1ccc(OCC(=O)Nc2ccc(-c3nc4cc(C)cc(C)c4o3)cc2)cc1 | -1.4 | -0.3 | -8.6 | 10.3 | -0.8
CCOc1ccc(C(=O)OCc2cc(=O)n3nc(C4CCCCC4)sc3n2)cc1 | 0.1 | -3.2 | -5.3 | 4.1 | 6.9
CCc1nn(CC(=O)NCc2cccc(OC)c2OC)c(=O)c2cc3occc3n12 | -0.4 | 5.8 | 10.2 | -7.3 | 0.2
COc1ccc(S(=O)(=O)NCc2cccn2Cc2cccc(C)c2)cc1OC | -0.8 | 0.1 | 1.9 | -4.5 | 0.5
CC(Oc1ccc(-c2ccccc2)cc1)C(=O)N/N=C/c1cccnc1 (centres undefined) | 0.3 | -7.7 | -35.8* | -3.1 | 9.0
O=C(c1cnsn1)N1CCCC(Nc2ccc(F)c(F)c2)C1 (centres undefined) | -0.5 | -4.6 | -64.5* | 4.6 | 1.4
COc1ccccc1-c1ccc(=O)n(CC(=O)NC2CCc3ccccc32)n1 (centres undefined) | 0.2 | 5.2 | 23.1 | 2.4 | 88.2*
COc1ccc(S(=O)(=O)c2nnn(-c3ccccc3F)c2C)cc1 | -0.2 | -3.6 | -8.2 | -3.9 | 10.0
O=S(=O)(c1ccc(Cl)cc1)c1nc(-c2ccccc2F)oc1NCCCN1CCOCC1 | -0.1 | 11.2 | 10.7 | -1.7 | 3.6
COc1ccccc1NC(=O)c1c(NC(=O)COc2ccccc2)sc2c1CCCCC2 | 0.2 | -1.8 | 4.1 | -0.7 | 0.4
Cc1ccc(C(=O)Nc2ccc(N3CCN(C)CC3)cc2)c(Cl)c1 | 0.3 | -8.4 | -33.4* | -8.0 | -0.2
COC(=O)c1cnc(Oc2ccc(NC(=O)NC(=O)c3c(OC)cccc3OC)cc2)cc1C(F)(F)F | 1.7 | -10.9 | -54.4* | 3.4 | 2.4
O=C(c1ccccc1)N1CCN(Cc2c[nH]c3ccccc23)CC1 | 0.2 | -6.8 | 15.8 | -5.9 | 6.4
COc1ccccc1N(C)S(=O)(=O)c1ccc(C(=O)Nc2nccs2)cc1 | 0.3 | -5.2 | -66.5* | -19.3 | 0.4
COc1ccc(S(=O)(=O)Nc2cccc(-c3ccc(N4CCOCC4)nn3)c2)cc1F | 0.2 | 1.8 | -37.4* | 0.5 | -1.2
Cc1ccc(CNC(=O)C2CCCN(c3nc4ccccc4n4cccc34)C2)cc1 (centres undefined) | 0.1 | 1.3 | 4.6 | 0.7 | 1.3
COc1ccccc1CNC(=O)C1CCN(Cc2nc(-c3cccc(Cl)c3)oc2C)CC1 | -0.2 | -5.5 | -1.1 | 7.8 | 33.8*
S=c1[nH]nc(-c2ccncc2)n1/N=C/c1cn(-c2ccccc2)nc1-c1ccccc1 | -0.4 | -0.5 | -5.9 | 30.2* | 4.9
CCOc1ccc(S(=O)(=O)Nc2cccc(N(C)S(C)(=O)=O)c2)cc1 | -0.3 | -6.2 | -39.4* | -0.9 | 22.7
Cc1cc(C(C)(C)C)ccc1OCCN1CCCC1 | 1.6 | 0.2 | 5.0 | 1.2 | 8.6
CCOc1ccccc1NC(=O)Cn1c(=O)nc(-c2ccccc2F)c2cc(Cl)ccc21 | -0.1 | 1.7 | -43.0* | -0.1 | -2.8
CCOc1ccc(Oc2ccccc2NC(=O)CSCC(=O)Nc2cc(C)on2)cc1 | 0.1 | -6.2 | -43.6* | -6.9 | 13.4
Cc1cc(N2CCCC2)ccc1/C=C1\NC(=S)N(C)C1=O | 63.5* | 7.3 | -7.5 | 8.1 | 213.1*
SMILES | TRHR ag | D1 PAM | D1 antag | TRHR enhancer | D1 agonist
COC(=O)c1ccc(C(=O)Nc2ccc(C(C)C)cc2N)cc1 | 0.0 | 2.8 | -40.4* | 1.1 | -2.3
CCc1ccc(N(CC)C(=O)Cn2cnc3sc(C)c(S(=O)(=O)N4CCN(c5ncccn5)CC4)c3c2=O)cc1 | 0.2 | 0.8 | -8.2 | 3.0 | -0.6
Cc1ccccc1CS(=O)(=O)c1cn(CC(=O)N2CCC(C)CC2)c2ccccc12 | 0.6 | -5.0 | -64.7* | -10.3 | 1.5
CN1CCN(c2ncc3c(n2)CCN(Cc2cc(Br)cs2)C3)CC1 | -1.6 | -0.4 | -19.5 | 8.2 | 20.7
C=CCOc1cccc(C2/C(=C(\O)c3ccc(F)cc3)C(=O)C(=O)N2CCN(C)C)c1 (centres undefined) | -0.3 | -5.2 | -52.7* | -2.9 | -0.5
Cc1ccc(-n2c(=O)c3c(c4cc(C)ccc4n3C)n(CC(=O)N3CCCC3)c2=O)cc1 | 0.1 | 0.7 | -5.2 | -2.5 | -1.6
N=c1c2c(-c3ccccc3)c(-c3ccccc3)n(Cc3ccco3)c2ncn1CCCN1CCOCC1 | 0.9 | -4.0 | 4.0 | 0.4 | 6.7
NS(=O)(=O)c1ccc(CCNCc2cc(Br)ccc2OCc2ccccc2F)cc1 | 0.1 | -2.8 | -31.0* | 9.0 | 25.3
Cc1c(OCc2ccccc2)cccc1OCc1ccccc1 | 0.6 | -3.4 | 2.6 | -2.5 | 0.7
COc1ccc(C(=O)c2cn(Cc3ccc(C)cc3)c3cc4c(cc3c2=O)OCO4)cc1 | -0.2 | -4.0 | 10.4 | 5.3 | 19.7
c1ccc(-c2cnc(-c3ccccc3)nc2)cc1 | 1.2 | 7.2 | 0.7 | 0.9 | -0.4
O=C(CSc1nc2ccccc2nc1Cc1ccc(F)cc1)Nc1ccc2c(c1)OCO2 | 0.5 | -0.7 | -0.4 | -1.2 | 0.2
Cc1ccc(-n2cccc2/C=C2/C(=N)N3C(=NC2=O)SN=C3S(C)(=O)=O)cc1Cl | 1.9 | -9.8 | 15.2 | -8.8 | 1.2
CCOc1ccccc1CNC(=O)CCn1cccn1 | 0.5 | -4.7 | 3.6 | -2.7 | 0.7
Cc1ccccc1OCCNc1cc(N2CCN(CCO)CC2)ccc1[N+](=O)[O-] | 1.3 | -11.8 | -19.0 | 1.2 | 33.0*
Cc1ccc2c(c1)c1c(c(=O)n(-c3cccc(Cl)c3)c(=O)n1CC(=O)c1ccc(Cl)cc1)n2C | -0.6 | 0.1 | -0.8 | 4.7 | 6.7
O=C(CNc1cccc2ccccc12)N/N=C/c1ccc(OC(=O)/C=C/c2ccco2)cc1 | 0.2 | -3.1 | -70.0* | -1.6 | 2.6
O=C(c1cccc(F)c1)N1CCN(Cc2c[nH]c3ccccc23)CC1 | 0.5 | -5.4 | -54.5* | -1.7 | 0.9
CCOC(=O)c1sc(NC(=O)CN2C(=O)NC3(CCCCCCC3)C2=O)c(C(=O)OCC)c1C | -0.8 | 4.8 | 9.1 | -1.7 | 1.9
O=C(CSc1ncc2c(n1)-c1ccccc1N(Cc1ccc(F)cc1)S2(=O)=O)c1ccc(Cl)cc1 | 0.0 | 0.6 | 0.7 | -3.5 | 4.6
CCOC(=O)c1cc(C)n(CC2CCC(C(=O)Nc3cccc(Cl)c3)CC2)c1C (centres undefined) | 0.7 | 0.0 | -3.1 | 1.4 | 1.2
CCCn1c(=O)c(C(=O)NNC(=O)c2ccccc2[N+](=O)[O-])c(O)c2ccccc21 | 0.3 | -15.7 | -6.4 | 0.8 | 1.7
COc1ccccc1N1CCN(Cc2ccc(-c3ccccc3[N+](=O)[O-])o2)CC1 | -0.5 | -8.6 | -73.9* | -3.0 | 2.0
